Test results reported in the supplement of paper PMC10646978.
± gives the standard deviation.

Key:
Conditions in all cases: modulator concentration 10 µM
[1] = tested on: RAW-Dual (murine macrophage reporter line); test: NF-kB reporter (SEAP) activity fold change vs agonist alone; higher = enhanced NF-kB activity
In short: (§1)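 RAW-Dual murine macrophage reporter cells were seeded at 50 000 per well in 384-well plates and pre-incubated 1 hour at 37 °C with compound pin-transferred to 10 μM final. After 1 hour, a PRR agonist was added and cells incubated overnight. Supernatant NF-κB (SEAP, QUANTI-Blue, 620 nm absorbance) and IRF (Lucia luciferase, QUANTI-Luc, luminescence) signals were divided by the mean agonist-only control on the same plate to give fold change. Two replicate plates were averaged, with errors by propagation.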

[2] = tested on: RAW-Dual (murine macrophage reporter line); test: IRF reporter (Lucia luciferase) activity fold change vs agonist alone; higher = enhanced IRF activity
In short: as §1

[3] = tested on: RAW-Dual (murine macrophage reporter line); test: viability score (confluency relative to resting cells, overnight) (fraction); higher = more viable, active = viable (0.7 or more)
In short: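 RAW-Dual macrophages in 384-well plates were treated overnight with compound at 10 μM final. IncuCyte imaging recorded confluency, and IncuCyte software built two confluency masks across every imaged well. The viability score expresses confluency relative to resting cells and was judged against a cutoff, which a compound met only if both masks exceeded 70% of resting cells.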

[4] = agonist: CpG ODN 1826 0.5 ug/mL

| Structure (SMILES) | NF-kB reporter [1, 4] | NF-kB reporter ([1]; agonist: LPS 0.1 ug/mL) | NF-kB reporter ([1]; agonist: MPLA […]) | IRF reporter ([2]; agonist: 3'3'-cGAMP 10 ug/mL) | IRF reporter ([2]; agonist: LPS 0.1 ug/mL) | IRF reporter ([2]; agonist: MPLA […]) | viability score [3] |
| --- | --- | --- | --- | --- | --- | --- | --- |
| CC(C)NCC(O)COc1ccccc1C(C)(C)C.Cl (configuration not stated) | 0.857 ± 0.063 | 1.02 ± 0.098 | 1.15 ± 0.03 | 0.796 ± 0.029 | 1.02 ± 0.084 | 0.952 ± 0.17 | 0.922 (active) |
| Cl.O[C@@H](CNC[C@H](O)[C@H]1CCc2cc(F)ccc2O1)[C@@H]1CCc2cc(F)ccc2O1 | 0.947 ± 0.09 | 0.759 ± 0.049 | 0.982 ± 0.028 | 0.68 ± 0.087 | 0.642 ± 0.021 | 1.13 ± 0.21 | 0.13 (inactive) |
| Cc1c(C(=O)NN)sc(-c2ccccc2)c1C#N | 0.868 ± 0.071 | 1.13 ± 0.074 | 0.987 ± 0.034 | 0.562 ± 0.071 | 1.08 ± 0.12 | 1.43 ± 0.29 | 0.998 (active) |
| COc1ccccc1OCCNCC(O)COc1cccc2[nH]c3ccccc3c12 (configuration not stated) | 0.0926 ± 0.0072 | 0.894 ± 0.057 | 0.892 ± 0.084 | 1.26 ± 0.086 | 1.53 ± 0.11 | 1.53 ± 0.16 | 0.957 (active) |
| CN[C@H]1CC[C@@H](c2ccc(Cl)c(Cl)c2)c2ccccc21.Cl | 0.407 ± 0.039 | 0.757 ± 0.049 | 1.49 ± 0.14 | 1.18 ± 0.1 | 1.27 ± 0.084 | 1.97 ± 0.23 | 0.258 (inactive) |
| CC[C@H](C)C(=O)O[C@H]1CCC=C2C=C[C@H](C)[C@H](CC[C@@H]3C[C@@H](O)CC(=O)O3)[C@H]21 | 1.34 ± 0.13 | 1.57 ± 0.14 | 1.04 ± 0.063 | 0.751 ± 0.051 | 1.01 ± 0.061 | 1.1 ± 0.085 | 0.935 (active) |
| O=S(=O)(Cc1ccccc1)c1nc2ccccc2n1Cc1ccc(Cl)cc1 | 0.661 ± 0.045 | 1.1 ± 0.071 | 0.978 ± 0.057 | 1.32 ± 0.059 | 1.35 ± 0.092 | 1.36 ± 0.19 | 0.965 (active) |
| Cc1ccc(-c2nn(-c3ccccc3)cc2C=C(C#N)C(N)=O)o1 | 1.04 ± 0.26 | 0.991 ± 0.081 | 1 ± 0.081 | 1.01 ± 0.041 | 1.22 ± 0.2 | 1.12 ± 0.11 | 0.966 (active) |
| CCc1c(C)[nH]c2c1C(=O)C(CN1CCOCC1)CC2 (configuration not stated) [Prestw-1035] | 1.2 ± 0.1 | 0.92 ± 0.07 | 0.934 ± 0.027 | 1.03 ± 0.04 | 0.925 ± 0.049 | 0.959 ± 0.11 | 1 (active) |
| COc1ccc(OC)c(S(=O)(=O)NCC2CC(=O)N(c3ccc(Cl)cc3)C2)c1 (configuration not stated) | 0.857 ± 0.039 | 0.968 ± 0.12 | 0.911 ± 0.052 | 0.762 ± 0.035 | 1.27 ± 0.23 | 1.21 ± 0.35 | 1.01 (active) |
| CSCCC(NC(C)=O)C(=O)N1CCc2nc3ccc(Cl)cn3c(=O)c2C1 (configuration not stated) | 1.42 ± 0.35 | 0.918 ± 0.047 | 1.06 ± 0.12 | 1.01 ± 0.043 | 1.24 ± 0.17 | 1.29 ± 0.21 | 0.986 (active) |
| CCOc1nccn2c(CNC(=O)c3cccnc3)nnc12 | 0.929 ± 0.098 | 1.05 ± 0.084 | 1.11 ± 0.15 | 1.03 ± 0.064 | 1.02 ± 0.19 | 1 ± 0.4 | 0.988 (active) |
| Cc1c(C)n2c3c(=O)n(CC=Cc4ccccc4)c(=O)n(C)c3nc2n1CCOCCO | 0.702 ± 0.046 | 1.16 ± 0.091 | 1.03 ± 0.17 | 0.98 ± 0.055 | 1.03 ± 0.063 | 1.09 ± 0.085 | 0.955 (active) |
| O=S(=O)(NCc1ccccn1)c1cccc(Cl)c1 | 0.918 ± 0.039 | 0.986 ± 0.12 | 1.06 ± 0.057 | 1.02 ± 0.061 | 1.32 ± 0.17 | 1.49 ± 0.46 | 0.986 (active) |
| O=[N+]([O-])c1cc2c(cc1C=Nc1ccc(O)cc1)OCO2 | 0.842 ± 0.14 | 1.09 ± 0.17 | 1.27 ± 0.11 | 0.443 ± 0.011 | 1.19 ± 0.15 | 1.12 ± 0.22 | 1 (active) |
| Cc1c(OCC(F)(F)F)ccnc1CS(=O)c1nc2ccccc2[nH]1 (configuration not stated) | 1 ± 0.16 | 0.915 ± 0.28 | 0.929 ± 0.063 | 0.699 ± 0.037 | 1.11 ± 0.3 | 1.07 ± 0.096 | 0.984 (active) |
| CS(=O)(=O)N(CC(=O)NC1CC1)c1cccc2ccccc12 | 1.04 ± 0.095 | 1.01 ± 0.12 | 0.901 ± 0.056 | 1 ± 0.039 | 1.59 ± 0.35 | 1.16 ± 0.17 | 1.01 (active) |
| Cc1[nH]c(=O)c(C#N)cc1-c1ccncc1 | 1.34 ± 0.19 | 1.26 ± 0.28 | 2.34 ± 1.3 | 0.895 ± 0.027 | 1.31 ± 0.15 | 1.34 ± 0.2 | 0.99 (active) |
| CC(=O)Oc1ccccc1C(=O)O | 1.01 ± 0.085 | 1.05 ± 0.079 | 0.959 ± 0.048 | 1.02 ± 0.068 | 0.964 ± 0.044 | 0.884 ± 0.11 | 0.998 (active) |
| COc1ccc(OC)c(Nc2nc(-c3c(C)nc4ccccn34)cs2)c1 | 1.35 ± 0.22 | 1.45 ± 0.12 | 1.58 ± 0.13 | 0.241 ± 0.0091 | 1.25 ± 0.22 | 1.53 ± 0.24 | 0.967 (active) |
| O=C(Nc1cccc(C(F)(F)F)c1)Nc1cnn(CC2COc3ccccc3O2)c1 (configuration not stated) | 0.717 ± 0.05 | 0.934 ± 0.078 | 1.1 ± 0.059 | 0.913 ± 0.051 | 1.08 ± 0.12 | 1.78 ± 0.45 | 0.841 (active) |
| Cc1[nH]c2ccc(Br)cc2c(=O)c1CN1CCOCC1 | 1.06 ± 0.062 | 0.995 ± 0.11 | 0.972 ± 0.027 | 1.01 ± 0.073 | 0.973 ± 0.1 | 0.937 ± 0.16 | 0.995 (active) |
| Cn1c(=O)[nH]c2nnc(-c3ccncc3)nc2c1=O | 0.815 ± 0.07 | 0.872 ± 0.077 | 1.07 ± 0.12 | 0.935 ± 0.05 | 1.32 ± 0.15 | 1.47 ± 0.2 | 1.02 (active) |
| Cc1cc(NC(=O)CC(C)C)ccc1N1CCCCC1=O | 1.03 ± 0.097 | 1.03 ± 0.085 | 0.936 ± 0.11 | 1 ± 0.065 | 1.23 ± 0.11 | 1.14 ± 0.32 | 1.01 (active) |
| C#CCOC(=O)CCCC(=O)Nc1ccc([N+](=O)[O-])cc1Cl | 0.957 ± 0.066 | 1.01 ± 0.067 | 0.975 ± 0.062 | 1.01 ± 0.036 | 1.59 ± 0.11 | 1.3 ± 0.21 | 0.999 (active) |
| COc1ccc(Br)cc1S(=O)(=O)NCc1ccccc1 | 1.23 ± 0.3 | 0.932 ± 0.054 | 1.06 ± 0.11 | 1.18 ± 0.046 | 1.19 ± 0.13 | 1.21 ± 0.16 | 0.928 (active) |
